# Measurements: PubChem BioAssay (NCATS)
# Results filed as inconclusive are left out. The source made the active and inactive calls. Calls follow the shape of the dose curve; as a rule, active = well fitted curve in the direction sought with a large enough effect; inconclusive = small, poorly fitted or top-dose-only effect, or another doubt; inactive = no such curve, though single readings can be large; an effect the other way counts as inactive or inconclusive.
# Experiments:
# [1] = Quantitative High-Throughput drug screen in 47 multiple myeloma cell lines against the NCATS MIPE library collection: KHM11_PLB cell viability assay (AID 1918962); also: nearly all actives have a fitted effect of over 35% in size
# How it was run: (§1)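 Myeloma cell lines, 500 cells per well, exposed to MIPE 4.0 library compounds for 48 h at 37C, 5% CO2. Viability from ATP by CellTiter-Glo luminescence; normalised to DMSO (100%) and media-only (0%) wells.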
# [2] = Quantitative High-Throughput drug screen in 47 multiple myeloma cell lines against the NCATS MIPE library collection: JIM1_ECACC cell viability assay (AID 1918964)
# How it was run: (§2)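 Approved and investigational drugs from MIPE 4.0 were added by pin tool to 500 cells per well. After 48 hours at 37C, ATP-based CellTiter-Glo luminescence indicated remaining viability.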
# [3] = Quantitative High-Throughput drug screen in 47 multiple myeloma cell lines against the NCATS MIPE library collection: INA6_PLB cell viability assay (AID 1918965; also: nearly all actives have a fitted effect of over 55% in size)
# How it was run: as §1
# [4] = Quantitative High-Throughput drug screen in 47 multiple myeloma cell lines against the NCATS MIPE library collection: Karpas25_ECACC cell viability assay (AID 1918968; also: nearly all actives have a fitted effect of over 35% in size)
# How it was run: as §2
# [5] = Quantitative High-Throughput drug screen in 47 multiple myeloma cell lines against the NCATS MIPE library collection: KMS27_JCRB cell viability assay (AID 1918970); also: nearly all actives have a fitted effect of over 30% in size
# How it was run: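 Luminescent ATP read-out (CellTiter-Glo, 5 min at room temperature) after 48 h compound exposure of 500 KMS27_JCRB cells per well; DMSO wells define full viability and media-only wells zero.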
# [6] = Quantitative High-Throughput drug screen in 47 multiple myeloma cell lines against the NCATS MIPE library collection: KMS12BM_JCRB cell viability assay (AID 1918971); also: nearly all actives have a fitted effect of over 35% in size
# How it was run: (§3)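 CellTiter-Glo luminescence (ATP) after 48 h compound exposure, 37C/5% CO2; 500 cells/well; MIPE 4.0 approved/investigational drugs pinned in; DMSO = 100%, media only = 0% viability.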
# [7] = Quantitative High-Throughput drug screen in 47 multiple myeloma cell lines against the NCATS MIPE library collection: KMS12PE_JCRB cell viability assay (AID 1918972); also: nearly all actives have a fitted effect of over 30% in size
# How it was run: as §1
# [8] = Quantitative High-Throughput drug screen in 47 multiple myeloma cell lines against the NCATS MIPE library collection: KMS20_JCRB cell viability assay (AID 1918973); also: nearly all actives have a fitted effect of over 45% in size
# How it was run: as §2
# [9] = Quantitative High-Throughput drug screen in 47 multiple myeloma cell lines against the NCATS MIPE library collection: KMS26_JCRB cell viability assay (AID 1918975); also: nearly all actives have a fitted effect of over 45% in size
# How it was run: as §3
# [10] = Quantitative High-Throughput drug screen in 47 multiple myeloma cell lines against the NCATS MIPE library collection: MMM1_PLB cell viability assay (AID 1918976); also: nearly all actives have a fitted effect of over 35% in size
# How it was run: (§4)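 500 cells/well per myeloma line exposed to pinned MIPE 4.0 compounds for 48 h at 37 °C, 5% CO2. Viability read as ATP by CellTiter-Glo luminescence, normalised to DMSO-only (100%) and media-only (0%) wells.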
# [11] = Quantitative High-Throughput drug screen in 47 multiple myeloma cell lines against the NCATS MIPE library collection: NCIH929_DSMZ cell viability assay (AID 1918978); also: nearly all actives have a fitted effect of over 35% in size
# How it was run: as §4
# [12] = Quantitative High-Throughput drug screen in 47 multiple myeloma cell lines against the NCATS MIPE library collection: OCIMY1_PLB cell viability assay (AID 1918979); also: nearly all actives have a fitted effect of over 35% in size
# How it was run: as §4
# [13] = Quantitative High-Throughput drug screen in 47 multiple myeloma cell lines against the NCATS MIPE library collection: MM1S_ATCC cell viability assay (AID 1918980); also: nearly all actives have a fitted effect of over 45% in size
# How it was run: as §4
# [14] = Quantitative High-Throughput drug screen in 47 multiple myeloma cell lines against the NCATS MIPE library collection: MM1R_ATCC cell viability assay (AID 1918981); also: nearly all actives have a fitted effect of over 35% in size
# How it was run: as §4
# [15] = Quantitative High-Throughput drug screen in 47 multiple myeloma cell lines against the NCATS MIPE library collection: LP1_DSMZ cell viability assay (AID 1918982); also: nearly all actives have a fitted effect of over 35% in size
# How it was run: as §4
# [16] = Quantitative High-Throughput drug screen in 47 multiple myeloma cell lines against the NCATS MIPE library collection: JJN3_DSMZ cell viability assay (AID 1918966; also: nearly all actives have a fitted effect of over 50% in size)
# How it was run: as §2
# [17] = Quantitative High-Throughput drug screen in 47 multiple myeloma cell lines against the NCATS MIPE library collection: MOLP8_DSMZ cell viability assay (AID 1918977); also: nearly all actives have a fitted effect of over 45% in size
# How it was run: as §4
# [18] = Quantitative High-Throughput drug screen in 47 multiple myeloma cell lines against the NCATS MIPE library collection: KMS21BM_JCRB cell viability assay (AID 1918974); conditions: ATP luminescence, 48 h; viability: at 45.8 µM (top of the series) unless noted
# How it was run: as §2
# [19] = Quantitative High-Throughput drug screen in 47 multiple myeloma cell lines against the NCATS MIPE library collection: H1112_PLB cell viability assay (AID 1918967; also: nearly all actives have a fitted effect of over 30% in size)
# How it was run: as §2
# [20] = Quantitative High-Throughput drug screen in 47 multiple myeloma cell lines against the NCATS MIPE library collection: JIM3_ECACC cell viability assay (AID 1918963; also: nearly all actives have a fitted effect of over 35% in size)
# How it was run: as §1
# Potency is read from the fitted curve at half-maximal effect.
Compound,Potency [1],Potency [2],Potency [3],Potency [4],Potency [5],Potency [6],Potency [7],Potency [8],Potency [9],Potency [10],Potency [11],Potency [12],Potency [13],Potency [14],Potency [15],Potency [16],Potency [17],Potency [18],Potency [19],Potency [20]
Cc1cc(C(=O)N2CCN(c3cccc(Cl)c3)CC2)n(-c2ccccc2)n1,0.418 µM (active),0.0118 µM (active),0.418 µM (active),1.32 µM (active),0.148 µM (active),0.264 µM (active),0.743 µM (active),0.209 µM (active),18.7 µM (active),7.43 µM (active),16.6 µM (active),3.72 µM (active),16.6 µM (active),9.35 µM (active),5.26 µM (active),,,,,
NC1(Cc2ccc(Cl)cc2)CCN(c2ncnc3[nH]ccc23)CC1,2.96 µM (active),2.96 µM (active),3.72 µM (active),1.87 µM (active),4.69 µM (active),18.7 µM (active),3.72 µM (active),3.32 µM (active),6.62 µM (active),0.526 µM (active),0.935 µM (active),,1.87 µM (active),5.9 µM (active),,13.2 µM (active),8.33 µM (active),,,
Cc1nc(N)ncc1-c1nc(N2CCOCC2)c2sc(C(C)(C)O)cc2n1,0.662 µM (active),0.0418 µM (active),3.72 µM (active),0.418 µM (active),0.235 µM (active),8.33 µM (active),,1.32 µM (active),0.526 µM (active),0.148 µM (active),0.0526 µM (active),0.105 µM (active),0.743 µM (active),1.32 µM (active),,5.26 µM (active),0.118 µM (active),1.05 µM (active),,
O=C(Nc1nc2cccc(-c3ccc(CN4CCS(=O)(=O)CC4)cc3)n2n1)C1CC1,13.2 µM (active),5.9 µM (active),3.32 µM (active),16.6 µM (active),,7.43 µM (active),,18.7 µM (active),13.2 µM (active),9.35 µM (active),,23.5 µM (active),20.9 µM (active),14.8 µM (active),20.9 µM (active),7.43 µM (active),14.8 µM (active),,23.5 µM (active),
C[C@@H]1COC(Nc2ccc3ncnc(Nc4ccc(OCc5nccs5)c(Cl)c4)c3c2)=N1,16.6 µM (active),13.2 µM (active),4.69 µM (active),2.64 µM (active),9.35 µM (active),14.8 µM (active),16.6 µM (active),,20.9 µM (active),23.5 µM (active),3.32 µM (active),,4.18 µM (active),,26.4 µM (active),20.9 µM (active),,,1.32 µM (active),
Cc1coc2c1C(=O)C(=O)c1c-2ccc2c1CCCC2(C)C,7.43 µM (active),inactive,16.6 µM (active),,0.166 µM (active),5.26 µM (active),,9.35 µM (active),2.96 µM (active),,13.2 µM (active),16.6 µM (active),,18.7 µM (active),4.18 µM (active),11.8 µM (active),,,,
COc1cc(C)c(Sc2cnc(NC(=O)c3ccc(CNC(C)C(C)C)cc3)s2)cc1C(=O)N1CCN(C(C)=O)CC1 (stereo not drawn),18.7 µM (active),inactive,,4.69 µM (active),inactive,14.8 µM (active),inactive,,14.8 µM (active),4.69 µM (active),2.96 µM (active),,16.6 µM (active),14.8 µM (active),,16.6 µM (active),,,,
COc1cc2c(cc1-c1c(C)noc1C)ncc1[nH]c(=O)n([C@H](C)c3ccccn3)c12,2.96 µM (active),5.9 µM (active),0.264 µM (active),,3.72 µM (active),0.833 µM (active),0.833 µM (active),8.33 µM (active),0.0264 µM (active),7.43 µM (active),3.32 µM (active),,2.64 µM (active),3.32 µM (active),0.372 µM (active),6.62 µM (active),0.296 µM (active),0.743 µM (active),20.9 µM (active),
CC(C)c1cnn2c(NCc3ccccc3)cc(N[C@@H](CO)[C@H](O)CO)nc12,0.148 µM (active),0.132 µM (active),,0.235 µM (active),0.209 µM (active),0.332 µM (active),0.372 µM (active),0.235 µM (active),0.296 µM (active),0.332 µM (active),0.166 µM (active),0.418 µM (active),0.235 µM (active),0.235 µM (active),0.264 µM (active),0.132 µM (active),0.166 µM (active),,,
CC(=O)OCCN1C(=O)c2c(C)nc3ccc(S(=O)(=O)N4CCOCC4)cc3c2C1=O,,inactive,inactive,inactive,,inactive,inactive,,,,inactive,,,inactive,inactive,,inactive,,,inactive
O=C(O)Cn1nnc(-c2cc(N3CCC(Oc4cc(F)ccc4Br)CC3)no2)n1,,,inactive,,,inactive,inactive,,inactive,,inactive,,8.33 µM (active),inactive,inactive,,inactive,,inactive,16.6 µM (active)
